Test results published in paper PMC7862700, “An all-to-all approach to the identification of sequence-specific readers for epigenetic DNA modifications on cytosine”.

Tests used:
Experiment in all cases: DAPPL (digital affinity profiling via proximity ligation, sequencing); 10 mM Tris-HCl pH 7.5, 50 mM NaCl, 1 mM DTT, 4% glycerol, room temperature, 30 min; GST-TFs on glutathione beads, 16-mer random dsDNA library, 0.1% formaldehyde crosslink after washing; high values mean tight binding
Conditions in all cases: protein: recombinant; tags: N-terminal GST; dsDNA, one strand shown
FLI1 = molecular target: T1, FLI1 (Homo sapiens, UniProt Q01543 1-452)
T1 sequence: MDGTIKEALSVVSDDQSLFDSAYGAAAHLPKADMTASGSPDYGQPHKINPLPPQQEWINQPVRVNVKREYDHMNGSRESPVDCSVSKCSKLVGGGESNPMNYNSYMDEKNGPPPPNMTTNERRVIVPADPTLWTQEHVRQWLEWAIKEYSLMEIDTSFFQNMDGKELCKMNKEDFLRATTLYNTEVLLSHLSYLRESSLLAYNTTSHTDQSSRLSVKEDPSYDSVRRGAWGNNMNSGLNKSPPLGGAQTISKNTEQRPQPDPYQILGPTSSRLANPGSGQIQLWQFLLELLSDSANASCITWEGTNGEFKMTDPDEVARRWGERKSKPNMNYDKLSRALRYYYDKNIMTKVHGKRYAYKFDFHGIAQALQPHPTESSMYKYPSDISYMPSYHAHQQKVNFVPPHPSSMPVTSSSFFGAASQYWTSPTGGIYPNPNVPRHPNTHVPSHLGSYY
Outline: (§1)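 A tag-only sample was pooled with DNA-barcoded human transcription factors that had been expressed in yeast as GST fusions and captured on glutathione beads. The pools were incubated for 30 min at room temperature with 200 nmole of a random double-stranded 16-mer DNA library in Tris/NaCl/DTT/glycerol buffer, then washed, crosslinked with 0.1% formaldehyde, proximity-ligated (BsaI/T4 ligase, 1 h, 37 °C), PCR-amplified and sequenced on an Illumina NextSeq500. Binding signal is each hexamer's read frequency for a factor divided by its frequency for the tag-only sample.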

ELK1 = molecular target: T2, ELK1 (Homo sapiens, UniProt P19419 1-428)
T2 sequence: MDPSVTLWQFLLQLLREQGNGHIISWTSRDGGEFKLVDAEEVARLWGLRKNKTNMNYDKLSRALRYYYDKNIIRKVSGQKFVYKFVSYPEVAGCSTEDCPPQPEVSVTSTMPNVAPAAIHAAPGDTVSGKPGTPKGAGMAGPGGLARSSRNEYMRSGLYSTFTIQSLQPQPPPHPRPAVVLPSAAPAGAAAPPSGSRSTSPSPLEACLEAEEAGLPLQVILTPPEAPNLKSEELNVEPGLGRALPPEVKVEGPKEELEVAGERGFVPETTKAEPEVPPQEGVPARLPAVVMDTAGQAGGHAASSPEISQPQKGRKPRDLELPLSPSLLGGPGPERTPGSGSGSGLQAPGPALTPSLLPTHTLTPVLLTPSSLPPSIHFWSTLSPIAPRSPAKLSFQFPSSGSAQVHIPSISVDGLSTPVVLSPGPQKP
Outline: as §1

GABPA = molecular target: T3, GABPA (Homo sapiens, UniProt Q06546 1-454)
T3 sequence: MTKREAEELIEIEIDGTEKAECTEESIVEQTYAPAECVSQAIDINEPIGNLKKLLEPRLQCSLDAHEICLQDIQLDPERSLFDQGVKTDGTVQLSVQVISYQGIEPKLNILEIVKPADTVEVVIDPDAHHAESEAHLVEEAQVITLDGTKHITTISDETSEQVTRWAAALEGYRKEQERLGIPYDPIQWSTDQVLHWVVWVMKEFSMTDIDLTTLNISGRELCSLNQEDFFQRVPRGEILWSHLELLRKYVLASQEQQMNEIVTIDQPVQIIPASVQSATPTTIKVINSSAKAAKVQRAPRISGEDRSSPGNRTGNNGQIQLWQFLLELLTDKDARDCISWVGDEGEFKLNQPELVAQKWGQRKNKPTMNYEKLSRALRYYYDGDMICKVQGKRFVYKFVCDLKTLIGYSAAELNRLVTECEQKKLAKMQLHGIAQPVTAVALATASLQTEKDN
Outline: as §1

ERG = molecular target: T4, ERG (Homo sapiens, UniProt P11308 1-479)
T4 sequence: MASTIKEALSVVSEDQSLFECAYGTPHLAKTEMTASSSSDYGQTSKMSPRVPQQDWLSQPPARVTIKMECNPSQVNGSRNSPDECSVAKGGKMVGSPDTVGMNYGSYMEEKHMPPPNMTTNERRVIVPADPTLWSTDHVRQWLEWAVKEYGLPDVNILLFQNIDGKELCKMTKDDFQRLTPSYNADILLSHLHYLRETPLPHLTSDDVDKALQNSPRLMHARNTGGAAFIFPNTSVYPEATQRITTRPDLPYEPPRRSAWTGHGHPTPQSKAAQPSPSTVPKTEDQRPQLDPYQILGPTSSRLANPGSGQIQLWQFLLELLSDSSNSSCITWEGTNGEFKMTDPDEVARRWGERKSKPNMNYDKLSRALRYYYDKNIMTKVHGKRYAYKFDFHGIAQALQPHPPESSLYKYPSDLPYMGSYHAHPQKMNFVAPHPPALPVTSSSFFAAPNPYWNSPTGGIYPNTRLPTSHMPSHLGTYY
Outline: as §1

ELF1 = ELF1 (Homo sapiens, UniProt P32519 1-619)
Sequence of ELF1 (P32519 whole entry): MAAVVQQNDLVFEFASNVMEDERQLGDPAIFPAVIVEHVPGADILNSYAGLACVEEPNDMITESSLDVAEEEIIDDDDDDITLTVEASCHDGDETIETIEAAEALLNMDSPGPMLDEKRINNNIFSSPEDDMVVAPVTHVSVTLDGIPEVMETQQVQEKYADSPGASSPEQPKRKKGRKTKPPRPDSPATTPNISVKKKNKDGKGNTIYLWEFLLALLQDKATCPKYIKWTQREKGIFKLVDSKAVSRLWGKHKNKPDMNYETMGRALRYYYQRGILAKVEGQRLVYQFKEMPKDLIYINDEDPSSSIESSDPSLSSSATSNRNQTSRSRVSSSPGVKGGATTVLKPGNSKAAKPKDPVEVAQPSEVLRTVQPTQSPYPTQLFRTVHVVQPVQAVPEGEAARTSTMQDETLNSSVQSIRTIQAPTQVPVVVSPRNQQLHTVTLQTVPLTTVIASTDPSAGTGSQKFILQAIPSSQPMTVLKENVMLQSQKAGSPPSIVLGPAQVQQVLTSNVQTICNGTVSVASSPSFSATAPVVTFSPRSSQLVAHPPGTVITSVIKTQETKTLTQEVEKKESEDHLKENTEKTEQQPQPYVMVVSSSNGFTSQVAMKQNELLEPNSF
Outline: as §1

EHF = molecular target: T5, EHF (Homo sapiens, UniProt Q9NZC4 1-300)
T5 sequence: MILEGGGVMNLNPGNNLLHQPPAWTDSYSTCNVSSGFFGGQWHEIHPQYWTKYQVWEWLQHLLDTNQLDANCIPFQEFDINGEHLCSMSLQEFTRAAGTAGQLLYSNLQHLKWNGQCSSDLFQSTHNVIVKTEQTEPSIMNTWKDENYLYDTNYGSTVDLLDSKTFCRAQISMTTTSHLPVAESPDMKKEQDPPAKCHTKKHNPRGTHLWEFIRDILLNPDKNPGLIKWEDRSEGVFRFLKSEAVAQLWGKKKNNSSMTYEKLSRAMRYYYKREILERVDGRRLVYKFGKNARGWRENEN
Outline: as §1

SPI1 = SPI1 (Homo sapiens, UniProt P17947 1-270)
Outline: as §1

SPIB = SPIB (Homo sapiens, UniProt Q01892 1-262)
Sequence of SPIB (Q01892 whole entry): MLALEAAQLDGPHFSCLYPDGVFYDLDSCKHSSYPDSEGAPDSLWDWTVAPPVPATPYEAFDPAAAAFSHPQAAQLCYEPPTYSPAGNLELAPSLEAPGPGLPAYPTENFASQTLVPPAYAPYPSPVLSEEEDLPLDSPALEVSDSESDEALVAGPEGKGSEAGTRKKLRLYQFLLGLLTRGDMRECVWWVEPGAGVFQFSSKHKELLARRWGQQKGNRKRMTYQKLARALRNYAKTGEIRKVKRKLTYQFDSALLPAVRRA
Outline: as §1

ELK3 = molecular target: T6, ELK3 (Homo sapiens, UniProt P41970 1-407)
T6 sequence: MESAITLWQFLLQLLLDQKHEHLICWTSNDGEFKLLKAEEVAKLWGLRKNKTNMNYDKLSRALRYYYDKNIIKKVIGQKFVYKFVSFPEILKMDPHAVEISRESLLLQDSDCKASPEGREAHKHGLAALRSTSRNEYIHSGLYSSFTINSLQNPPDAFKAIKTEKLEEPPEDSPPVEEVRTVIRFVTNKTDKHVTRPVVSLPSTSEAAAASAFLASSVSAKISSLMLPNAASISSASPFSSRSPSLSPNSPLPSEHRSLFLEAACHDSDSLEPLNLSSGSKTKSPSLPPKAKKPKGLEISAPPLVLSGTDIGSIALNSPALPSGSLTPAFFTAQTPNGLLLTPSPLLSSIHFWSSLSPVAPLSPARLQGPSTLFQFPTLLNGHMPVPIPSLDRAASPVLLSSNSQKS
Outline: as §1

In the case of ACTACG, the binding signal (FLI1) is reported as 1.33 fold enrichment (6-mer frequency, TF over GST control), the binding signal (ELK1) is reported as 1.28 fold enrichment (6-mer frequency, TF over GST control) and the binding signal (GABPA) is reported as 1.32 fold enrichment (6-mer frequency, TF over GST control). For the same sequence, the binding signal (ERG) was 1.24 fold enrichment (6-mer frequency, TF over GST control), the binding signal (ELF1) was 1.34 fold enrichment (6-mer frequency, TF over GST control) and the binding signal (EHF) was 1.36 fold enrichment (6-mer frequency, TF over GST control). The binding signal (SPI1) was 1.26 fold enrichment (6-mer frequency, TF over GST control), the binding signal (SPIB) was 1.47 fold enrichment (6-mer frequency, TF over GST control) and the binding signal (ELK3) was 1.32 fold enrichment (6-mer frequency, TF over GST control).
